Source: PubChem BioAssay
A number with no mark means an inactive call. No rule for the calls is given here.

The compounds below were run against Pantothenate synthetase (Mycobacterium tuberculosis (strain ATCC 25618 / H37Rv)) (UniProt P9WIL5) (assay: Recombinant Mtb pantothenate synthetase (PanC) inhibitors, coupled enzyme, confirmatory (AID 375;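 also: 0% = full reaction with vehicle and 100% = no enzyme background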)). Conditions: coupled enzyme assay; at 10 µM, active compounds read high.
Sequence of Pantothenate synthetase (Mycobacterium tuberculosis (strain ATCC 25618 / H37Rv)) (P9WIL5 whole entry, looked up): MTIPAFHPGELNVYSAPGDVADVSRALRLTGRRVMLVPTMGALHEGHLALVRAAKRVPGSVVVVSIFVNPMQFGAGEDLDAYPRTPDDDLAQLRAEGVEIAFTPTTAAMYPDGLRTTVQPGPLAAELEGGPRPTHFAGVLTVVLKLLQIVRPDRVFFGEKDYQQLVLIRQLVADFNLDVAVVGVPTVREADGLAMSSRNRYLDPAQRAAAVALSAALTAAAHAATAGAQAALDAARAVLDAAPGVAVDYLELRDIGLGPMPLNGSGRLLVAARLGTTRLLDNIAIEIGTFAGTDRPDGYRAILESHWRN

Row | Structure (SMILES) | inhibition [%]
1 | COCCN(CCOC)c1ncnc2c1cnn2-c1ccccc1 | 0
2 | COc1ccc2[nH]c(=O)c(CN(Cc3cccs3)Cc3nnnn3C(C)(C)C)cc2c1 | 0
3 | Brc1ccc2[nH]c3nc(SCCN4CCOCC4)nnc3c2c1 | 0
4 | Cc1csc2ncc(C(=O)N3CCc4ccccc43)c(=O)n12 | 6
5 | Cc1ccc(-n2c(=O)c(C#N)cc3c(=O)n4ccccc4nc32)cc1 | 0
6 | Cn1c(SCC(=O)N2CCOCC2)nnc1-c1cccc(NC(=O)c2ccccc2F)c1 | 0
7 | c1ccn2c(SCc3cn4ccsc4n3)nnc2c1 | 1
8 | C[C@]12CC[C@@H]3c4ccc(O)cc4CC[C@H]3[C@@H]1CCC2=O | 6
9 | Cn1c(C(=O)NCC2CCCO2)cc2c(=O)n(C)c3ccccc3c21 (configuration not stated) | 0
10 | CCCCn1c(SCC(=O)Nc2cc(C)on2)nnc1-c1cccnc1 | 0
11 | COc1cc2c(cc1OC)C(c1cc(OC)c(OC)c(OC)c1)NCC2 (configuration not stated) | 0
12 | O=C(NCCc1ccccc1)C1CCN(S(=O)(=O)N2CCC3(CC2)OCCO3)CC1 | 4
13 | Cn1c(=O)[nH]c(=O)c2c1nc(Br)n2CCCSc1nc2ccccc2o1 | 0
14 | COc1cc(NC(=O)CC(C)C)ccc1NC(=O)c1ccco1 | 1
15 | CN(C)CCC=C1c2ccccc2CCc2ccccc21 | 0
16 | Cc1ccc(-c2nc(=S)c3c(n2Cc2ccco2)CCCC3)cc1 | 0
17 | Cn1cc(C2NC(=O)c3c(sc4c3CCCC4)N2)c2ccccc21 (configuration not stated) | 0
